Results taken from PMC5540273 (PLoS ONE, 2017).
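Also: KINOMEscan kinase panel screen.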

These compounds were tested on AURKC. Conditions: concentration: 1 μM, replicates: in singlicate; n = 1.
`Cc1c2ccc(N(C)c3ccnc(Nc4cccc(S(N)(=O)=O)c4)n3)cc2nn1Cc1ccccc1.Cl.Cl` [GW787226] was tested, and the “%Inh” value was 38%. For `Fc1ccc(-c2ncn(CCCN3CCOCC3)c2-c2cccnc2)cc1` [SB-211743], the “%Inh” value was 5%. `COc1ccc(Nc2ncc(C#N)c(Nc3ccccc3C(N)=O)n2)cc1N1CCN(C)CC1.Cl` [GSK1558669] was tested, and the “%Inh” value was 100%. For `O=c1cc(N2CCOCC2)nc2n(Cc3cccc4ccccc34)ccn12` [GSK2333389], the “%Inh” value was 14%. With `CCc1nc(-c2cccc(C)c2)c(-c2ccnc(NCc3ccccc3)c2)s1` the “%Inh” value was 0%. `O=C(NCCNc1ccnc(Nc2ccc(F)cc2)n1)c1cc2ccccc2s1` [GSK1379874] was tested, and the “%Inh” value was 32%. `O=C(NCCNc1ccnc(Nc2ccc(F)cc2)n1)Nc1ccccc1F` [GSK1379880] was tested, and the “%Inh” value was 6%. In the case of `CN(C(=O)c1ccc(-c2cc(-c3c[nH]nc3-c3ccccn3)ccn2)cc1)C1CCOCC1` [GW810083], the “%Inh” value is reported as 7%. For `O=C(Nc1n[nH]c2cc(-c3cccc(F)c3)ccc12)C1CC1` [SB-735464], the “%Inh” value was 35%. For `Cc1nnc(-c2ccc(C)c(-c3ccc(C(=O)Nc4ccc(NS(C)(=O)=O)cc4)cc3)c2)o1` [GW702865], the “%Inh” value was 3%. For `COc1ccc(S(=O)(=O)NC2CCN(c3cc(C)nc(Nc4cccc(C#N)c4)n3)CC2)cc1.O=C(O)C(F)(F)F` [GSK1653539], the “%Inh” value was 0%. With `O=C(NOCC1CC1)c1ccc(F)c(F)c1Nc1ccc(I)cc1Cl` the “%Inh” value was 20%. In the case of `COc1cc2c(cc1OC[C@@H](O)CO)ncc1c3ccc(C#N)cc3[nH]c21`, the “%Inh” value is reported as 0%. In the case of `NS(=O)(=O)CCc1cccc(Nc2nccc(-c3c(-c4cccc(NC(=O)c5c(F)cccc5F)c4)nn4ccccc34)n2)c1` [GSK336735], the “%Inh” value is reported as 72%. `COc1ccc(CNC(=O)NC2CCN(c3ccnc(Nc4ccc(OC)cc4)n3)C2)cc1` (stereo not drawn) [GSK1379727] was tested, and the “%Inh” value was 56%. For `c1ccc(-c2cc(-c3c[nH]nc3-c3ccccn3)ccn2)cc1` [GW576604], the “%Inh” value was 3%. With `Cn1cc(-c2ccc3c(c2)CCN3C(=O)Cc2ccccc2Cl)c2c(N)ncnc21` [GSK2608885] the “%Inh” value was 74%. For `Cc1nnc(-c2ccc3ncc(-c4ccc(S(C)=O)cc4)n3c2)o1` (stereo not drawn), the “%Inh” value was 0%. `Cc1ccc(NC(=O)c2ccnc(N3CCN(C)CC3)c2)cc1-c1ccc(C(=O)NCC2CC2)cc1` [GW775604] was tested, and the “%Inh” value was 0%. In the case of `CN(C1=C(c2ccccc2)C(=O)NC1=O)c1ccccc1` [SB-334860], the “%Inh” value is reported as 0%. For `Cc1ccc(C(=O)NCC(N)=O)cc1-n1c(C)cc(OCc2ccc(F)cc2F)c(Br)c1=O`, the “%Inh” value was 8%. With `NCC(NC(=O)c1cc(-c2cn[nH]c2)c(-c2ccnc3[nH]ccc23)s1)c1ccccc1.O=C(O)C(F)(F)F.O=C(O)C(F)(F)F` (stereo not drawn) [GSK1325775] the “%Inh” value was 82%. `CNc1ncnc2[nH]ncc12` [SKF-18355] was tested, and the “%Inh” value was 0%. With `CCCCCc1nc2c(N)ncnc2n1CCCCC` [SKF-97255] the “%Inh” value was 0%. With `C[C@@H](Oc1cc(-n2cnc3ccc(NC(=O)NC(C)(C)C)cc32)sc1C(N)=O)c1ccccc1Cl` [GSK346294] the “%Inh” value was 34%. In the case of `Cl.Oc1cccc(Nc2ccnc3cc(-c4ccncc4)ccc23)c1` [GW494601], the “%Inh” value is reported as 32%. `O=C1NC(=O)C(N2CCc3ccccc32)=C1c1cccc(Cl)c1` [SB-408010] was tested, and the “%Inh” value was 37%. For `Cc1cn2c(=O)cc(N3CCOCC3)nc2n1Cc1cccc(Cl)c1Cl` [GSK2334006], the “%Inh” value was 44%. `N#Cc1c(N2CCOCC2)sc(-c2ccn[nH]2)c1-c1ccc(Cl)cc1` was tested, and the “%Inh” value was 0%. `CC(=O)Nc1ccc(COc2ccc(Nc3ccnc4cc(-c5ccccn5)ccc34)cc2)cc1.Cl` [GW440148] was tested, and the “%Inh” value was 46%. For `O=c1cc(N2CCOCC2)nc2n(Cc3cccc(C(F)(F)F)c3)ccn12` [GSK2297543], the “%Inh” value was 4%. In the case of `Fc1ccc(-c2nn3c(OCC(F)(F)F)cccc3c2-c2ccncc2)cc1` [GW514784], the “%Inh” value is reported as 0%. For `Cc1cccc(-c2nc(Nc3ccc4ncsc4c3)c3ccccc3n2)n1` [GW867588], the “%Inh” value was 0%.
